Bioassay records from PubChem.
Most compounds without a hit are left out; they make up all but 6.7% or so of the library.
C diff HTS = C. difficile growth inhibitors, primary screen, HTS. Clostridium difficile clinical isolate growth, OD600, 24 h; active compounds read low. growth activity, negative = inhibition, % at 16 µg/mL (by protocol). 86,000 compounds, 0.25% hits. AID 1259249, 2017;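 active = mean growth activity at or below -80% and every replicate also at or below -80%; inconclusive = mean at or below -80% but some replicate above -80%; inactive = mean growth activity above -80%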
T cruzi growth-1 = T. cruzi intracellular proliferation inhibitors, primary screen, cell-based, beta-gal Tulahuen parasites, NIH3T3 host, luminescence; inhibition, % at 8.34 µM; 77,000 compounds, 5.9% hits; T. cruzi beta-gal in NIH3T3, GalScreen luminescence, 90 h;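 active = mean inhibition above about 93%, with at least 55% of replicates each passing it, limit read from the data, passing the limit was not always enough; inconclusive = only one of those two conditions holds; inactive = neither condition holds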
Pf Dd2 growth = P. falciparum Dd2 growth inhibitors, primary screen, SYBR Green fluorescence, single dose replicates. 94,000 compounds, 2.3% hits. 72 h; active compounds read low. activity change, % at 10 µM; in the data active = activity change below about -80%; inconclusive = no clear call, values can overlap the other calls
T cruzi growth-2 = T. cruzi intracellular proliferation inhibitors, confirmation, cell-based, NIH3T3 host, beta-gal parasite, luminescence, cherry-pick; shares compounds with T cruzi growth-1; T. cruzi beta-gal in NIH3T3, GalScreen luminescence, 90 h; inhibition, % at 8.35 µM; 5,600 compounds, 72% hits; AID 651739, 2012;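 active = mean replicate inhibition above about 95% and at least 55% of replicates individually reaching it, limit read from the data; inconclusive = only one of the two criteria is met; inactive = neither criterion is met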
T cruzi growth-3 = inhibitors of intracellular T. cruzi replication, confirmation, NIH3T3 host cells, beta-gal parasites, cherry-pick, set 2; shares compounds with T cruzi growth-1; T. cruzi beta-gal in NIH3T3, GalScreen luminescence, 90 h; inhibition, % at 2.09 µM; 5,600 compounds, 21% hits; AID 651740, 2012;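 active = mean inhibition above about 95%, with at least 55% of replicates also reaching it, limit read from the data; inconclusive = meets just one of the two conditions; inactive = meets neither condition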
3T3 cytotox = cytotoxicity in mouse NIH/3T3 fibroblasts, confirmation, cytotoxicity control for T. cruzi proliferation inhibitor project, cell-based, cherry-pick, single point. shares compounds with T cruzi growth-1. NIH/3T3 viability, CellTiter-Glo ATP luminescence, 90 h. cytotoxicity (signal decrease), % at 8.35 µM. 5,600 compounds, 14% hits. AID 651742, 2012;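 active = mean signal decrease across replicates above about 35% based on untreated-well scatter, with enough replicates individually passing, limit read from the data; inconclusive = no rule stated though some were filed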
NIH3T3 tox 2 = NIH/3T3 fibroblast cytotoxicity, confirmation, cytotoxicity control, cell-based, cherry-pick, single point, set 2 | shares compounds with T cruzi growth-1 | NIH/3T3 viability, CellTiter-Glo ATP luminescence, 90 h | inhibition, % at 24.9 µM | 5,600 compounds, 56% hits | AID 651744, 2012;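 active = mean loss of cell viability signal at or above a set limit, and enough replicates individually reaching it; inconclusive = meets only the mean limit or only the replicate share; inactive = meets neither condition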
Hits are given with their value; - = inactive; ? = inconclusive; . = no result shown; + = active, no number.

SMILES | C diff HTS | T cruzi growth-1 | Pf Dd2 growth | T cruzi growth-2 | T cruzi growth-3 | 3T3 cytotox | NIH3T3 tox 2
COc1ccc(CN(C)C[C@@H]2OCCCC[C@@H](C)Oc3ccc(NC(=O)Nc4cccc5ccccc45)cc3C(=O)N([C@@H](C)CO)C[C@@H]2C)cc1 | - | - | - | . | . | . | .
CO[C@@H]1CN(C)C(=O)c2ccc(NC(=O)Nc3ccccc3)cc2OC[C@@H](C)NC[C@@H]1C | - | . | - | . | . | . | .
COc1ccc(-c2ccc3n(c2=O)C[C@H]2[C@H](CO)[C@@H](C(=O)Nc4ccccc4)N(C)[C@@H]32)cc1 | - | . | - | . | . | . | .
COc1ccc(NC(=O)N(C)C[C@@H]2Oc3ccc(NC(=O)Cc4ccccc4)cc3C(=O)N([C@H](C)CO)C[C@@H]2C)cc1 | - | - | - | . | . | . | .
CC(C)CC#Cc1ccc([C@@H]2[C@H]3CN(S(=O)(=O)Cc4ccccc4)CCCCN3[C@H]2CO)cc1 | - | 104 | - | 99 | 105 | - | 106
COCC#Cc1cnc2c(c1)C(=O)N([C@@H](C)CO)C[C@@H](C)[C@H](CN(C)C(=O)C1CCCCC1)O2 | - | . | - | . | . | . | .
C[C@@H]1CCCCO[C@@H](CN(C)S(=O)(=O)c2ccc(Cl)cc2)[C@H](C)CN([C@@H](C)CO)C(=O)c2cc(NC(=O)NC3CCCCC3)ccc2O1 | - | 100 | . | 111 | - | - | -
CC(C)C#Cc1ccc([C@@H]2[C@@H](CO)N3CCCCN(C(=O)Nc4ccccc4)C[C@@H]23)cc1 | - | 106.2 | - | 111.6 | - | - | 104.6
CN(C)C(=O)c1cccc(-c2ccc([C@@H]3[C@@H](CO)N4CCCCN(C(=O)C5CCCC5)C[C@H]34)cc2)c1 | - | - | - | . | . | . | .
COc1ccccc1C#Cc1ccc([C@H]2[C@@H](CO)N3CCCCN(C(=O)C4CCC4)C[C@H]23)cc1 | - | - | - | . | . | . | .
C[C@@H]1CN([C@H](C)CO)C(=O)c2cccc(NC(=O)Nc3ccccc3)c2O[C@H]1CN(C)S(=O)(=O)c1cccs1 | - | - | - | . | . | . | .
COc1ccc2c3c(n(C)c2c1)[C@@H](CO)N(CC1CC1)CC31CCN(C(=O)c2ccccc2)CC1 | . | . | - | . | . | . | .
CCCC(=O)Nc1ccc2c(c1)OC[C@H](C)N(C(=O)c1cnccn1)C[C@H](C)[C@@H](OC)CN(C)C2=O | - | . | - | . | . | . | .
O=C(Nc1ccc(F)cc1)N1CC(=O)N2[C@H](CO)[C@H](c3ccc(-c4cccc(F)c4)cc3)[C@H]2C1 | - | . | - | . | . | . | .
COc1ccc(NC(=O)Nc2ccc3c(c2)C(=O)N([C@@H](C)CO)C[C@H](C)[C@H](CN(C)S(=O)(=O)c2cccs2)OCCCC[C@@H](C)O3)cc1 | - | - | - | . | . | . | .
C[C@H](CO)N1C[C@H](C)[C@H](CN(C)Cc2cccnc2)Oc2cc(/C=C/c3ccccc3)ccc2S1(=O)=O | - | 107 | - | 100 | 97 | ? | 31
O=C(NCC[C@@H]1CC[C@H](NS(=O)(=O)c2ccccc2F)[C@@H](CO)O1)c1ccc(F)cc1 | . | 103.7 | - | - | - | - | -
C[C@H](CO)N1C[C@H](C)[C@H](CN(C)S(=O)(=O)c2ccc(F)cc2)OCCCC[C@H](C)Oc2ccc(NC(=O)Nc3ccc(C(F)(F)F)cc3)cc2C1=O | . | - | - | . | . | . | .
C[C@@H]1CCCCO[C@H](CN(C)CC2CC2)[C@H](C)CN([C@@H](C)CO)C(=O)c2cc(NC(=O)Nc3cccc4ccccc34)ccc2O1 | - | - | - | . | . | . | .
CN(C)C(=O)[C@@H]1[C@@H](CO)[C@@H]2Cn3c(ccc(C4=CCCCC4)c3=O)[C@@H]2N1Cc1ccccn1 | - | + | . | - | - | - | 39.0
C[C@H](CO)N1C[C@H](C)[C@@H](CN(C)C)Oc2ncc(-c3ccccc3F)cc2C1=O | - | - | - | . | . | . | .
C[C@@H]1CN([C@H](C)CO)S(=O)(=O)c2ccc(C#Cc3ccccc3)cc2O[C@@H]1CN(C)S(C)(=O)=O | - | - | - | . | . | . | .
O=C(C1CC1)N1CCCCN2[C@@H](CO)[C@H](c3ccc(-c4cccc(F)c4)cc3)[C@@H]2C1 | - | ? | - | 100 | - | - | 37
